Sa ugtP lethal = growth inhibition of S. aureus ugtP deletion strain; 0.54% of 330,000 active; growth inhibition, % (concentration not given with the values); S. aureus RN4220 ugtP deletion, OD600 growth, 16 h; AID 1259309; in the data active = growth inhibition above about 68%;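 also: plate controls were untreated wells for no effect and antibiotic for full effect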
Sa RN4220 lethal = S. aureus RN4220 growth inhibition. AID 1259311. OD600, 16 h. 0.33% of 330,000 active. inhibition, % (test concentration not listed); in the data active = inhibition above about 85%;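 also: plate controls were untreated cells for no effect and reference antibiotic for full effect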
BJeLR viability = BJeLR cell viability loss; BJeLR (HRASV12) viability, CellTiter-Glo ATP luminescence, 48 h; inhibition, % (test concentration not listed); 0.17% of 300,000 active; in the data active = inhibition above about 50%
PfHsp40 rescue = rescue of PfHsp40-mediated yeast toxicity; S. cerevisiae expressing PfHsp40, growth rescue, ATP luminescence; growth rescue, % at 12.5 µM; 0.68% of 340,000 active; AID 504582; in the data active = growth rescue above about 28%, passing the limit was not always enough;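 also: yeast W303a lacking pdr1 and pdr3 grown in galactose medium; growth measured after three days at 30 °C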
CCHF vOTU inh = blocks the CCHF virus ovarian tumor domain protease; 0.55% of 370,000 active; CCHFV vOTU protease, Pep-AMC fluorescence; AID 651958; inhibition, % at 11.5 µM; in the data active = inhibition above about 30%; also: 0% = vehicle wells with enzyme and 100% = no enzyme wells
Active calls of the source: *; nt = no result given; ! = not active in a repeat. Most compounds without a hit are left out; they make up all but 1.6% or so of the library.

SMILES	Sa ugtP lethal	Sa RN4220 lethal	BJeLR viability	PfHsp40 rescue	CCHF vOTU inh
Cn1c(-c2c(N)n(C3CCCC3)c3nc4ccccc4nc23)nc2ccccc21	-9.4	-4.3	-5.9	489.5*	-4.0
CC1=C(C#N)C(C=NOCc2ccc(Cl)cc2)CC(=O)N1 (stereo not drawn)	-1.9	10.1	nt	nt	nt
COc1ccc(C(=O)N2C(=S)NC(=O)/C2=C\c2ccc(C)cc2)cc1	100.1*	-9.4	5.1	-1.8	6.0
CCC(=O)Nc1ccc(SC#N)cc1C	8.1	11.4	5.3	91.2*	-12.6
Clc1ccc(CCNc2nc3ccccc3s2)cc1	26.6	-2.5	-7.8	217.4*	9.4
Cc1ccc(CSc2nnc(-c3ccncc3)n2CC2CCCO2)cc1 (stereo not drawn)	3.9	3.5	3.5	53.7*	11.9
Cc1cc(/C=N/n2cnnc2)c(C)n1-c1ccc(OCc2ccc(F)cc2)cc1	nt	nt	13.4	103.4*	3.6
Cc1ccc(OC(=O)CCN2C(=O)c3ccccc3C2=O)cc1C	89.6*	5.2	3.6	0.6	-2.6
Cc1cc(C)n(-c2ccc(N3CCOCC3)nn2)n1	5.0	-5.7	4.5	36.1*	0.5
CC1CC2C(C(O)C[C@@]3(C)C2CC[C@]3(O)C(=O)CO)[C@@]2(C)C=CC(=O)C=C12 (stereo partly drawn)	5.3	6.4	nt	nt	nt
CC(CSc1ccc(Br)cc1)CN1CCC(O)CCC1=O (stereo not drawn)	9.5	11.8	nt	nt	nt
O=C1C=C(c2ccccc2)C(=O)N1Nc1ccccc1	4.9	4.5	-8.6	263.5*	5.5
CC1=NN(c2ccccc2)C(=O)C1C=C1C(=O)NC(=O)N(c2cc(C)cc(C)c2)C1=O (stereo not drawn)	-6.7	4.0	nt	nt	nt
CC1CCN(S(=O)(=O)c2ccc(C(=O)Nc3nnc(C4CC4)o3)cc2)CC1	23.4	48.4	-1.3	58.0*	0.0
COc1ccc(C=NNC(=O)Cc2ccc(Cl)cc2)cc1OC	-4.4	10.6	nt	nt	nt
CC(O)C1CNC(=O)C(=O)N1CCCCC1CCCCC1 (stereo not drawn)	-1.4	3.5	nt	nt	nt
CC(NC(=O)c1nc[nH]c1C(=O)NC(Cc1ccccc1)C(=O)OCc1ccccc1)c1ccccc1 (stereo not drawn)	-7.7	-0.5	nt	nt	nt
O=C1NC(=O)/C(=C/c2cccc3ccccc23)S1	15.5	31.9	-10.5	10.6	0.3
O=C(Nc1cc(C(F)(F)F)ccc1N1CCOCC1)c1ccc(F)cc1	-6.0	-19.6	1.5	-0.2	2.0
COc1ccc(/C=C/C(=O)OCC(=O)NC2CCCCC2C)c(OC)c1 (stereo not drawn)	87.2*	4.6	nt	0.2	12.8
Cc1ccc2c(c1)sc(-c1ccc(N(C)C)cc1)[n+]2C	100.7*	99.9*	45.2	5.2	11.5
Cc1oc2ccc(OC(=O)c3cccs3)cc2c1C(=O)OC(C)C	12.6	-2.8	9.2	2.7	7.8
CCC(=O)N1CCN(c2cc3c(cc2F)c(=O)c(C(=O)O)cn3CC)CC1	47.3	44.0	-10.8	-1.3	-7.6
O=C(Nc1cccc(Cl)c1)ON=C1c2ccccc2-c2ccccc21	-34.0	-3.6	4.3	36.6*	-10.9
COC(=O)C(=N/Nc1ccccc1C(=O)OC)/C(C)=N/O	nt	nt	4.6	137.2*	14.8
SMILES	Sa ugtP lethal	Sa RN4220 lethal	BJeLR viability	PfHsp40 rescue	CCHF vOTU inh
O=C(Nc1ccc([N+](=O)[O-])cc1Cl)c1cc(Cl)ccc1O	100.1*	100.9*	nt	9.5	-3.2
Cc1ccccc1-c1cc(-c2ccccc2O)on1	36.1	3.9	6.0	31.7*	2.4
Cn1c(-c2c(N)n(CCc3ccccc3)c3nc4ccccc4nc23)nc2ccccc21	-15.4	-3.4	-6.9	-1.3	nt
O=C(NN=Cc1ccc([N+](=O)[O-])o1)c1cn2ccc3ccccc3c2n1	100.5*	52.8	nt	nt	nt
CC(=O)N1C(Cc2ccccc2)C=C[C@]1(C)C(=O)NCc1ccccn1 (stereo partly drawn)	-5.2	3.9	nt	nt	nt
Cc1ccc2[nH]cc(C(=O)CN3CCN(C)CC3)c2c1	3.9	1.8	5.9	-1.6	-7.7
c1ccc(-c2ccccc2-c2nc(-c3ccncc3)no2)cc1	7.9	9.7	-0.2	32.3*	14.2
COc1ccc(NC(=O)CN(C)CC(=O)N(CC(C)C)c2c(N)n(CC(C)C)c(=O)[nH]c2=O)cc1	-1.3	8.2	nt	-0.5	-4.1
CN(C)c1ccc(-c2nn3c(-c4ccccc4Cl)nnc3s2)cc1	-15.7	-0.1	-6.0	4.5	-12.6
C=CCn1c(SCc2csc(-c3ccc(C)cc3)n2)nnc1-c1ccccc1OC	90.1*	-6.7	8.5	1.2	13.2
O=S(=O)(Nc1cccc(-c2nc3cccnc3s2)c1)c1ccc2c(c1)CCCC2	92.9*	16.0	6.1	-1.1	-2.0
COC(=O)C1=NNC2(c3ccc(Cl)cc3)C(=O)N(c3ccc(Cl)cc3)C(=O)C12 (stereo not drawn)	8.1	1.9	8.4	45.2*	-2.9
CCCn1nc(NS(=O)(=O)c2cccc3nonc23)c2cc3cc(C)ccc3nc21	-0.1	23.1	-0.2	-0.7	14.0
CCOC(=O)c1c(NC(=O)CSc2nnc(CNc3ccc(F)cc3)o2)sc(C(C)=O)c1C	-26.6	-2.1	-9.0	1.7	-8.2
COc1ccc(N[C@@H]2CCN3C(=O)c4ccccc4[C@@H]3C[C@H]2O)cc1	-0.6	4.1	nt	12.4	14.0
CCOC(=O)c1cc(CC)sc1N=CC1C(=O)CC(C)(C)CC1=O	-1.8	6.5	nt	nt	nt
O=c1c2c(-c3ccccc3)csc2ncn1N=Cc1cccc([N+](=O)[O-])c1O	15.3	6.6	nt	nt	nt
Cc1ccc(C(O)(C(=O)NNc2ccc3ccccc3n2)c2ccc(C)cc2)cc1	5.1	-1.2	-12.0	74.6*!	12.2
O=C(Nc1ccc(Cl)cc1)c1cc2c(cc1O)[nH]c1ccccc12	97.9*	95.0*	18.6	24.0	0.6
CN1C(=O)C2C(C3CC3)N3C(=O)CN(CCO)C(=O)[C@@]3(Cc3ccccc3)C2C1=O (stereo partly drawn)	-0.1	1.3	nt	nt	nt
O=C1COc2ccc(S(=O)(=O)N3CCN(c4cccc(Cl)c4)CC3)cc2N1	3.7	0.8	-3.3	53.4*	1.1
COc1cc(/C=C2\SC(=S)N(NS(=O)(=O)c3ccc(C)cc3)C2=O)ccc1O	70.6	85.7*	7.8	303.4*	17.1
COC(=O)NN=Cc1cn(CC(C)COc2ccccc2)c2ccccc12 (stereo not drawn)	-9.3	6.7	nt	nt	nt
CCc1ccc(C(=O)NC(=S)Nc2ccc(N3CCOCC3)cc2)cc1	89.5*	-3.4	8.1	3.7	-1.0
COc1ccc(/C=N/Nc2cc(C)nc(-n3nc(C)cc3C)n2)c(OC)c1	nt	nt	12.9	178.0*	7.0
SMILES	Sa ugtP lethal	Sa RN4220 lethal	BJeLR viability	PfHsp40 rescue	CCHF vOTU inh
CN(C)c1ccc(C=NNC(=O)c2ccc(Cn3cc(Cl)cn3)cc2)cc1	8.0	-1.5	nt	nt	nt
COc1ccc(C(=O)NC(=S)NNC(=O)c2ccccc2C)cc1	12.4	38.1	0.0	104.9*	-4.5
Cc1c(C(=O)N(Cc2ccccc2)Cc2cccs2)cnn1-c1ccc(Cl)cc1	nt	nt	-4.0	116.8*	11.4
COC(=O)c1ccc(CON=C2CCCc3nonc32)cc1	18.0	4.9	nt	nt	nt
CCN(C(=S)NCCOC)c1cccc2ccccc12	2.0	1.5	-6.6	-0.1	-14.2
C=CCn1c(=O)c(C(=O)NCc2ccccc2)c(O)c2ccccc21	25.2	3.2	-0.5	128.8*	-4.9
N=C1SC(c2ccccc2)C(=O)N1c1ncc(Cc2ccccc2Cl)s1 (stereo not drawn)	89.9*	81.0	12.5	0.2	10.2
O=Nc1c(O)n(Cc2ccc(Cl)cc2)c2ccccc12	-15.2	5.5	-1.8	12.3	-1.4
CC(Cc1ccccc1)=NNC(=O)CNC(=O)COc1cccc(C)c1	3.3	-0.9	nt	nt	nt
C=CC1c2ccccc2N(S(=O)(=O)c2ccc(C)cc2)C(c2ccccc2)C1(C#N)C#N (stereo not drawn)	-4.4	19.4	nt	nt	nt
